The results in this text go back to article PMC7862700, “An all-to-all approach to the identification of sequence-specific readers for epigenetic DNA modifications on cytosine”.

Common to all, as to test: DAPPL (digital affinity profiling via proximity ligation, sequencing); 10 mM Tris-HCl pH 7.5, 50 mM NaCl, 1 mM DTT, 4% glycerol, room temperature, 30 min; GST-TFs on glutathione beads, 16-mer random dsDNA library, 0.1% formaldehyde crosslink after washing; high values mean tight binding
Holding throughout (details): protein: recombinant; tags: N-terminal GST; dsDNA, one strand shown

One assay deals with T1, ERF (Homo sapiens, UniProt P50548 1-548).
T1 sequence: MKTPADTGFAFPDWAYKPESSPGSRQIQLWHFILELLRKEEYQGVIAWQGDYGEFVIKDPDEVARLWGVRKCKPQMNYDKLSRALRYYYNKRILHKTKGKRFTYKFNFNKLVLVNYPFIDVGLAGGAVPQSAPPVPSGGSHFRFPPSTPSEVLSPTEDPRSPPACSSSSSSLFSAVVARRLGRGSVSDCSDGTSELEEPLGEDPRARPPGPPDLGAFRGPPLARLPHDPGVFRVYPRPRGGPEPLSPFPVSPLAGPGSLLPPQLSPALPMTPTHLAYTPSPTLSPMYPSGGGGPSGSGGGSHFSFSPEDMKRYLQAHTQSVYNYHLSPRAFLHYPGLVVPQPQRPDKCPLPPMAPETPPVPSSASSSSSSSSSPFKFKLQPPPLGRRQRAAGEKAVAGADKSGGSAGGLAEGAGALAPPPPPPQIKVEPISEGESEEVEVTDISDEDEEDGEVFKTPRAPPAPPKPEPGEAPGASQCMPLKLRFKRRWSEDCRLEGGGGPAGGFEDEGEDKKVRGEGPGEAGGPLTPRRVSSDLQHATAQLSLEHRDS
In a few lines: (§1)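 Human transcription factors carrying a GST fusion were produced in yeast, bound to glutathione beads, tagged with DNA barcodes and pooled together with a tag-only sample. Each pool was held with 200 nmole of a random double-stranded 16-mer DNA library in Tris/NaCl/DTT/glycerol buffer for 30 min at room temperature, then washed, crosslinked in 0.1% formaldehyde, proximity-ligated with BsaI/T4 ligase (1 h, 37 °C), PCR-amplified and sequenced on an Illumina NextSeq500. Binding signal is the read frequency of each hexamer for a given factor divided by its frequency in the tag-only sample.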

A further assay addresses T2, ETV3L (Homo sapiens, UniProt Q6ZN32 1-361).
T2 sequence: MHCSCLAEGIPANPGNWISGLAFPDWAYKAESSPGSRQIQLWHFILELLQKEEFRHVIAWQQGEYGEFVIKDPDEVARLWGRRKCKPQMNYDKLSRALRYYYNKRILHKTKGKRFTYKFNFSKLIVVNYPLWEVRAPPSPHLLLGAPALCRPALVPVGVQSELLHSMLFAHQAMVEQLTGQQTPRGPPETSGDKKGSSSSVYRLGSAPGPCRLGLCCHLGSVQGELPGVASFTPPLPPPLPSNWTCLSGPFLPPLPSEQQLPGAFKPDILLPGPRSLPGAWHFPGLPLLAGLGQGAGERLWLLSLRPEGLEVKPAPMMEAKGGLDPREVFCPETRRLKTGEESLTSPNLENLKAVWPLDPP
In a few lines:
as §1

A further assay concerns the target T3, ETS2 (Homo sapiens, UniProt P15036 1-469).
T3 sequence: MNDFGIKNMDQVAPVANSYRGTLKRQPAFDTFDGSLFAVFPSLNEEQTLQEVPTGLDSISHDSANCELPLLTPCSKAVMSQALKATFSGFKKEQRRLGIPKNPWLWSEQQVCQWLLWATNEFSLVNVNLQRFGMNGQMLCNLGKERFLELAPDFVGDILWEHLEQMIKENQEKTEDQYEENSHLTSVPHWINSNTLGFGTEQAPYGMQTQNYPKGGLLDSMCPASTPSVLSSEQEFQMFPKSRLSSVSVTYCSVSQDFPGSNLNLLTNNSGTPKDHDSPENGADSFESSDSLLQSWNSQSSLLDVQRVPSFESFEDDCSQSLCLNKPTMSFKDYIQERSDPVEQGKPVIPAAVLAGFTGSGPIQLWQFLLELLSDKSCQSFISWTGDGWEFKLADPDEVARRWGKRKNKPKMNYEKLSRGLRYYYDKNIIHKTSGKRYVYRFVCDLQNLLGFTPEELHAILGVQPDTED
In a few lines: as §1

The next assay has as its target T4, SPDEF (Homo sapiens, UniProt O95238 1-335).
T4 sequence: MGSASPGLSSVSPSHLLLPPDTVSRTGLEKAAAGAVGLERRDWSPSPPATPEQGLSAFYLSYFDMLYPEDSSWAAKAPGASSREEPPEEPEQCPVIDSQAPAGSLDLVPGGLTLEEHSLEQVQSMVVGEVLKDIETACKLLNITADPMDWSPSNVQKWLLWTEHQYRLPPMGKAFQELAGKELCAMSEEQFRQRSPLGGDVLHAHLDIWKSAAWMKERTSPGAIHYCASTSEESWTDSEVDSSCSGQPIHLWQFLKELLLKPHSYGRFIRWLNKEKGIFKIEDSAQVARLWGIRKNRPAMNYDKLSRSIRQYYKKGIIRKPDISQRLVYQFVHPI
In a few lines: as §1

The target in a further assay is T5, ETV7 (Homo sapiens, UniProt Q9Y603 1-341).
T5 sequence: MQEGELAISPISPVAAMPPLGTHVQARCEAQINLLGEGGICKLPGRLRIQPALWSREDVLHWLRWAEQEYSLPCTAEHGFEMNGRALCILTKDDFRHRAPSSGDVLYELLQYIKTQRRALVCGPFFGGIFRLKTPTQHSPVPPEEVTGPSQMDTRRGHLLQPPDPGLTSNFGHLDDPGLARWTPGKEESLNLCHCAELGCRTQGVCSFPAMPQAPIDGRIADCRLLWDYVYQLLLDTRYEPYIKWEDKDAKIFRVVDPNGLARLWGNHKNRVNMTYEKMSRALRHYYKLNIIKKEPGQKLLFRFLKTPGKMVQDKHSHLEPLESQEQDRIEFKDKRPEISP
In a few lines:
as §1

Another assay concerns the target T6, ELF5 (Homo sapiens, UniProt Q9UKW6-2 1-255).
T6 sequence: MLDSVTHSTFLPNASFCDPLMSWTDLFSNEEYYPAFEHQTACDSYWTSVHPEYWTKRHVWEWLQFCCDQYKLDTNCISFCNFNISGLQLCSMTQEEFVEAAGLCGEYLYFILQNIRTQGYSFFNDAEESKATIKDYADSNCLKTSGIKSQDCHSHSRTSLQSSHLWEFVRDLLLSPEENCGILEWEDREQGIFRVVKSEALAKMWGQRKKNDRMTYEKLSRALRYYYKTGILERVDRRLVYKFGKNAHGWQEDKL
The method, boiled down:
as §1

Another assay deals with T7, ETV3 (Homo sapiens, UniProt P41162-2 1-143).
T7 sequence: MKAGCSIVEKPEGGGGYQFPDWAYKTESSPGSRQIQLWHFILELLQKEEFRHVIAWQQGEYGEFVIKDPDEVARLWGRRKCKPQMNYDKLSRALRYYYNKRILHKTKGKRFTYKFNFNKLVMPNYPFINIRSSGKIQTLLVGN
The method, boiled down: as §1

Another assay deals with ETV6 (Homo sapiens, UniProt P41212 1-452). In a few lines: as §1
ETV6, sequence (P41212 whole entry): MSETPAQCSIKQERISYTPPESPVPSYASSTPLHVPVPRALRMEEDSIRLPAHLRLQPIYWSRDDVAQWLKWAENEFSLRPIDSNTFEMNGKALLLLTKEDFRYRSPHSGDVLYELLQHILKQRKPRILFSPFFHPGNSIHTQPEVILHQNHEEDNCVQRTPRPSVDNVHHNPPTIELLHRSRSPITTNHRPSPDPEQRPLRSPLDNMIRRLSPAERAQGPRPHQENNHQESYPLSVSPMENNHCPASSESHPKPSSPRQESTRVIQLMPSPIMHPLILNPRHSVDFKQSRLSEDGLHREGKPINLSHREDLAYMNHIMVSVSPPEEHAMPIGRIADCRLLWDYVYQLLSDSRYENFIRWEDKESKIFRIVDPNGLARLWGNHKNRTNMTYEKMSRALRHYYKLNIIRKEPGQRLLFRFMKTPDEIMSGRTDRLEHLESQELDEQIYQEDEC

Take AAGTCC: the binding signal was 1.08 fold enrichment (6-mer frequency, TF over GST control) with ERF; 1.21 fold enrichment (6-mer frequency, TF over GST control) with ETV3L; 1.27 fold enrichment (6-mer frequency, TF over GST control) in the assay with ETS2; 1.4 fold enrichment (6-mer frequency, TF over GST control) in the assay with SPDEF; 1.23 fold enrichment (6-mer frequency, TF over GST control) in the assay with ETV7; 1.34 fold enrichment (6-mer frequency, TF over GST control) in the assay with ELF5. Also, the binding signal with ETV3 is 1.37 fold enrichment (6-mer frequency, TF over GST control); with ETV6 it was 1.2 fold enrichment (6-mer frequency, TF over GST control).

For TGCTCC, the binding signal with ERF is 1.42 fold enrichment (6-mer frequency, TF over GST control); with ETV3L it was 1.45 fold enrichment (6-mer frequency, TF over GST control); with ETS2 it was 1.45 fold enrichment (6-mer frequency, TF over GST control); with SPDEF, 1.74 fold enrichment (6-mer frequency, TF over GST control); with ETV7, 1.63 fold enrichment (6-mer frequency, TF over GST control); with ELF5 it was 1.37 fold enrichment (6-mer frequency, TF over GST control). Besides, the binding signal with ETV3 was 1.37 fold enrichment (6-mer frequency, TF over GST control); with ETV6, 1.34 fold enrichment (6-mer frequency, TF over GST control).

For the sequence AAATCC, the binding signal with ERF was 1.48 fold enrichment (6-mer frequency, TF over GST control); in the assay with ETV3L, 1.47 fold enrichment (6-mer frequency, TF over GST control); with ETS2, 1.62 fold enrichment (6-mer frequency, TF over GST control); in the assay with SPDEF, 2.08 fold enrichment (6-mer frequency, TF over GST control); with ETV7 it was 1.61 fold enrichment (6-mer frequency, TF over GST control); with ELF5, 1.75 fold enrichment (6-mer frequency, TF over GST control). The binding signal with ETV3 is 1.49 fold enrichment (6-mer frequency, TF over GST control); with ETV6, 1.6 fold enrichment (6-mer frequency, TF over GST control).

As for CTTCGC, the binding signal was 1.61 fold enrichment (6-mer frequency, TF over GST control) with ERF; 1.45 fold enrichment (6-mer frequency, TF over GST control) with ETV3L; 1.42 fold enrichment (6-mer frequency, TF over GST control) with ETS2; 1.54 fold enrichment (6-mer frequency, TF over GST control) with SPDEF; 1.38 fold enrichment (6-mer frequency, TF over GST control) in the assay with ETV7; 1.34 fold enrichment (6-mer frequency, TF over GST control) with ELF5. The binding signal with ETV3 was 1.43 fold enrichment (6-mer frequency, TF over GST control); with ETV6 it was 1.34 fold enrichment (6-mer frequency, TF over GST control).

Regarding GGACCT, the binding signal was 1.31 fold enrichment (6-mer frequency, TF over GST control) with ERF; 1.43 fold enrichment (6-mer frequency, TF over GST control) with ETV3L; 1.41 fold enrichment (6-mer frequency, TF over GST control) with ETS2; 1.53 fold enrichment (6-mer frequency, TF over GST control) with SPDEF; 1.34 fold enrichment (6-mer frequency, TF over GST control) in the assay with ETV7; 1.27 fold enrichment (6-mer frequency, TF over GST control) with ELF5. Further, the binding signal in the assay with ETV3 is 1.32 fold enrichment (6-mer frequency, TF over GST control); with ETV6, 1.34 fold enrichment (6-mer frequency, TF over GST control).

ATGCGC: the binding signal is 1.24 fold enrichment (6-mer frequency, TF over GST control) with ERF; 1.22 fold enrichment (6-mer frequency, TF over GST control) with ETV3L; 1.19 fold enrichment (6-mer frequency, TF over GST control) with ETS2; 1.1 fold enrichment (6-mer frequency, TF over GST control) in the assay with SPDEF; 1.22 fold enrichment (6-mer frequency, TF over GST control) in the assay with ETV7; 1.14 fold enrichment (6-mer frequency, TF over GST control) in the assay with ELF5. Further, the binding signal was 1.17 fold enrichment (6-mer frequency, TF over GST control) with ETV3 and 1.22 fold enrichment (6-mer frequency, TF over GST control) with ETV6.

With AAGCCT, the binding signal was 1.17 fold enrichment (6-mer frequency, TF over GST control) with ERF; 1.23 fold enrichment (6-mer frequency, TF over GST control) in the assay with ETV3L; 1.22 fold enrichment (6-mer frequency, TF over GST control) in the assay with ETS2; 1.02 fold enrichment (6-mer frequency, TF over GST control) with SPDEF; 1.3 fold enrichment (6-mer frequency, TF over GST control) in the assay with ETV7; 1.2 fold enrichment (6-mer frequency, TF over GST control) with ELF5. In addition, the binding signal in the assay with ETV3 is 1.3 fold enrichment (6-mer frequency, TF over GST control); with ETV6, 1.23 fold enrichment (6-mer frequency, TF over GST control).

On to CCTTTA, for which the binding signal is 1.34 fold enrichment (6-mer frequency, TF over GST control) with ERF; 1.38 fold enrichment (6-mer frequency, TF over GST control) in the assay with ETV3L; 1.32 fold enrichment (6-mer frequency, TF over GST control) in the assay with ETS2; 1.38 fold enrichment (6-mer frequency, TF over GST control) in the assay with SPDEF; 1.23 fold enrichment (6-mer frequency, TF over GST control) in the assay with ETV7; 1.41 fold enrichment (6-mer frequency, TF over GST control) in the assay with ELF5. Further, the binding signal with ETV3 is 1.33 fold enrichment (6-mer frequency, TF over GST control); with ETV6, 1.41 fold enrichment (6-mer frequency, TF over GST control).
